What follows are substances tested against Stress-70 protein, mitochondrial (UniProt P38646) (assay: cross-link between two proteins; cross-linking mass spectrometry).

Chain of V-type proton ATPase subunit D, P57746 (P57746 whole entry): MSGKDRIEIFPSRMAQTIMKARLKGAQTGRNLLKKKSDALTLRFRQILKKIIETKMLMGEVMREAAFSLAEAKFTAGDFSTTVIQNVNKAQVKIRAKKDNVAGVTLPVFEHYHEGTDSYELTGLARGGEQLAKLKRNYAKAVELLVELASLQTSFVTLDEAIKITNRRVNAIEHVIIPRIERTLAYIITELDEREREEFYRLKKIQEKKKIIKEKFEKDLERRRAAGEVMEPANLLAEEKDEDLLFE

Listed as a hit, yes:
Pyrroline-5-carboxylate reductase 1, mitochondrial, P32322
Mitochondrial import inner membrane translocase subunit TIM44, O43615
Electron transfer flavoprotein subunit beta, P38117

Each substance was assayed against V-type proton ATPase 116 kDa subunit a 1 (UniProt Q9Z1G4) in the same assay as above.
Chain of V-type proton ATPase 116 kDa subunit a 1 (Q9Z1G4 whole entry): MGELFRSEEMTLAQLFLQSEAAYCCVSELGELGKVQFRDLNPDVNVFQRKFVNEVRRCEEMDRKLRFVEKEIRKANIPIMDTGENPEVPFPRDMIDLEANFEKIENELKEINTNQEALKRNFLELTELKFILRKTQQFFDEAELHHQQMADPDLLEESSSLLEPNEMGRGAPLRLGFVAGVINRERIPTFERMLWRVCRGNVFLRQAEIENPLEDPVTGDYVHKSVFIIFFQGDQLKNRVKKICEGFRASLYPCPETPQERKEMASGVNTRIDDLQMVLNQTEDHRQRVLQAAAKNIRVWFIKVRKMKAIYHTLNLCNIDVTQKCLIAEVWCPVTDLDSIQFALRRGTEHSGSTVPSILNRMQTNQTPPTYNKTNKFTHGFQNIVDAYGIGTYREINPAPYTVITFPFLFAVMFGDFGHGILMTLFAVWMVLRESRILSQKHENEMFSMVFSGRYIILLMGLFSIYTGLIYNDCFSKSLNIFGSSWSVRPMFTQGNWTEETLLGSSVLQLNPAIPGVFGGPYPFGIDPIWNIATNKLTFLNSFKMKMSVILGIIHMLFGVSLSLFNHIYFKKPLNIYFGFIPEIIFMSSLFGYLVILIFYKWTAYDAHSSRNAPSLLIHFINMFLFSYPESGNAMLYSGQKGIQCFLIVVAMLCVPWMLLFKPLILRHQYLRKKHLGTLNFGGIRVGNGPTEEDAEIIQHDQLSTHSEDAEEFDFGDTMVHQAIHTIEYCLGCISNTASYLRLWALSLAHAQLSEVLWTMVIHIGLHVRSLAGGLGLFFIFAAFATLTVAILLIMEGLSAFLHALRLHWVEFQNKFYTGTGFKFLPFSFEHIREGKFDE

Listed as a hit, yes:
Vesicle-associated membrane protein 1, Q62442
V-type proton ATPase subunit H, Q8BVE3
V-type proton ATPase subunit S1, Q9R1Q9

These substances were tested against V-type proton ATPase subunit B, brain isoform (UniProt P62814) in the same assay as above.
Chain of V-type proton ATPase subunit B, brain isoform (P62814 whole entry, canonical isoform): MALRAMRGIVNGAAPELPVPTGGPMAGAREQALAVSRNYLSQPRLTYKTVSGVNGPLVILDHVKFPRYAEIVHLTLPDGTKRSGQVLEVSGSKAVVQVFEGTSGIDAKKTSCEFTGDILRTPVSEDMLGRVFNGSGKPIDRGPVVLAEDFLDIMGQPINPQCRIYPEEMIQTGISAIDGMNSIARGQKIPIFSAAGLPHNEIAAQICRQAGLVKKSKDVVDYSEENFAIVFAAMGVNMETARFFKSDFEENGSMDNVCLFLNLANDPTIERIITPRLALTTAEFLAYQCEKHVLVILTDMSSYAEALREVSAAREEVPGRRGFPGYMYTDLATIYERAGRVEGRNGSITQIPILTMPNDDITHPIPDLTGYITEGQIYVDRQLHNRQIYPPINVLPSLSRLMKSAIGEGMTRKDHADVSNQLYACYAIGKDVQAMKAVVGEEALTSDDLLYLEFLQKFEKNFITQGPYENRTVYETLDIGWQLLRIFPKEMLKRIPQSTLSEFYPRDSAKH

Listed as a hit, yes:
V-type proton ATPase catalytic subunit A, P50516
V-type proton ATPase subunit D, P57746
V-type proton ATPase subunit E 1, P50518

Source: article PMC11024108
